Laboratory results: PubChem BioAssay (NCATS)
“And” between values parts separate entries of the source, which are not always exact repeats. Equal entries are not always repeated. Results filed as inconclusive are left out. The source made the active and inactive calls. The call rests on the fitted dose curve.

Test: qHTS Assay for Lipid Storage Modulators (AID 1519); on activity change, negative = inhibition: on the % scale 0 is the no-effect control and ±100 the full control effect
Settings: Drosophila S3 cells, BODIPY lipid droplet/cell ratio, laser cytometry, cells loaded with oleic acid
Description: NIH Molecular Libraries Probe Production Centers Network [MLPCN]
NIH Chemical Genomics Center [NCGC]
Assay Submitter (PI): Beller, Mathias; Max-Planck-Institut fur Biophysikalische Chemie
NCGC Assay Overview: Storing lipids as a reservoir for energy or the anabolism of elementary metabolites is a common feature of probably all cells and is conserved from bacteria to humans. The universal cellular lipid storage organelle is the so-called lipid storage droplet (LD). Although ubiquitous, LDs share a simple structure composed of a hydrophobic core that harbors the storage lipids, which is shielded by a droplet-specific phospholipid monolayer to which proteins are attached. The current model of LD biogenesis involves an incorporation of the lipid core into the membrane leaflets of the endoplasmic reticulum (ER) followed by a subsequent budding-like maturation of a LD, which ultimately pinches off. Once released, LD volume can increase by localized lipogenesis or fusion of existing droplets. Storage lipids are re-mobilized enzymatically by lipase activity. Lipase regulation in the adipocyte is heavily studied and involves multiple components including catecholamine signaling, the LD-associated proteins Perilipin and comparative gene identification-58 (CGI-58) and at least two lipases named hormone sensitive lipase (HSL) and adipocyte triglyceride lipase (ATGL). LD regulation outside of the adipocyte is poorly understood and only few components are known. However, there is an urgent need to learn more about ectopic fat depots as mislocalized storage of lipids, for example in the liver or muscle, is an eminent health problem associated with insulin resistance or the metabolic syndrome. We developed a laser-scanning cytometer assay to enable 1,536-well screening and combined the results of the small molecules screen with an RNAi database based on lipid storage.
NCGC Assay Protocol Summary:
We dispensed 4 uL of cells at 1.25 x 10^6 cells/mL into LoBase Aurora COC 1,536-well plates (black walled, clear bottom) with a bottle-valve solenoid-based dispenser (Aurora) to obtain 5,000 cells/well. Triacsin C (Sigma-Aldrich T-4540), an inhibitor of long-chain fatty acyl CoA synthetase that blocks synthesis of triglycerides, was used as a positive control for lipid under-storage. A total of 23 nL of compound solution of different concentrations were transferred to the assay plates using a Kalypsys pin tool equipped with a 1,536-pin array containing 10-nL slotted pins (FP1S10, 0.457-mm diameter, 50.8 mm long; V&P Scientific). One microliter of oleic acid (400 uM) was added, and the plate was lidded with stainless steel rubber gasket lined lids containing pinholes. […] Fluorescence was detected by excitation of the fluorophores with a 488-nm laser on an Acumen Explorer (TTP Lab Tech). The total intensity in channel 1 (500-530 nm) reflected lipid droplet accumulation. […] The ratio of the total intensity in PMT channel 1 over total intensity of channel 3 was also calculated. Percent activity was computed relative to an internal control (100% inhibited lipid droplet deposition due to the presence of 20 uM Triacsin C), which was added to 32 wells/plate.

[1] = measured here: cell count channel max response
[2] = measured here: lipid channel max response

| SMILES | activity change, negative = inhibition (at 25.7 µM (top of the series)) | activity change, negative = inhibition (at 57.5 µM (top of the series)) | max response [1] | max response [2] |
| --- | --- | --- | --- | --- |
| c1ccc2nc(N3CCNCC3)ccc2c1 | -1.91% (inactive) | 4.37% (inactive) and 6.17% (inactive) | -6.47% and 8.94% and 1.83% | -9.05% and 14.3% and 11.9% |
| COC(=O)C1=CCCN(C)C1 | 0.438% (inactive) | 7.06% (inactive) and -4.88% (inactive) | 20.3% and 3.22% and -69.9% | 21.3% and 16.2% and -73.3% |
| OC(c1ccccc1)(c1ccccc1)C1CCNCC1 | -3.2% (inactive) | – | -4.3% | -6.81% |
| COc1ccc(CN2CCNCC2)c(OC)c1OC | -1.99% (inactive) | – | -6.25% | -8.59% |
| O=C1CC2(CCCC2)CC(=O)N1CCCCN1CCN(c2ncccn2)CC1 | 0.205% (inactive) | -2.21% (inactive) | -26.7% and -71.1% | -24.8% and -67.1% |
| COC(=O)C1=C(C)NC(C)=C(C(=O)OC)C1c1ccccc1[N+](=O)[O-] | -3.56% (inactive) | -18.3% (inactive) | -12.4% and 9.66% | -15.8% and -7.21% |
| CCC(=O)O[C@H]1CC[C@H]2[C@@H]3CCC4=CC(=O)CC[C@]4(C)[C@H]3CC[C@]12C | 0.757% (inactive) | – | 2.96% | 3.14% |
| Cc1ccc(N=CN(C)C=Nc2ccc(C)cc2C)c(C)c1 | – | 14.3% (inactive) | 10.9% | 26.2% |
| Clc1ccc(CSC(Cn2ccnc2)c2ccc(Cl)cc2Cl)cc1 (stereo not given) | – | 11.1% (inactive) | -1.1% | 12.4% |
| CCCC(C)C1(CC)C(=O)N=C(S)NC1=O (stereo not given) | – | 4.86% (inactive) | -3.79% | 1.05% |
| CNC(=O)Oc1ccc2c(c1)[C@]1(C)CCN(C)[C@@H]1N2C | – | 0.848% (inactive) | -15.1% | -15.5% |
| Clc1ccc(C(OCCN2CCCCC2)c2ccccc2)cc1 (stereo not given) | – | 10.4% (inactive) | 15.5% | 25.9% |
